# Screens deposited in PubChem BioAssay by several laboratories.
# FGF22 binding = binders of human FGF22 protein, primary screen, FGF22 synaptogenesis inhibitor project, biophysical, thermal shift, single point | Fibroblast growth factor 22 (Homo sapiens), Q9HCT0 | recombinant FGF22 thermal shift, SYPRO orange fluorescence; percent of sucrose octasulfate shift, DMSO zero | AID 651658, 2012 | activity (Tm shift, normalised), % at 9.99 µM | 340,000 tested, 1.5% active;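 active means mean Tm shift, scaled 0 neutral to 100 positive control, at about 1.3% or above, every replicate too, limit read from the data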
# Target sequence (Q9HCT0 whole entry, looked up): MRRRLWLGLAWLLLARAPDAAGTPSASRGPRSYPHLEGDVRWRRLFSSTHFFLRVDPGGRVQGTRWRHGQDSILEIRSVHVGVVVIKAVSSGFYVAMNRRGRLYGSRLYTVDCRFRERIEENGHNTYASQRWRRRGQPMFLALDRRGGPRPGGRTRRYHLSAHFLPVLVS
# ADAM10 inh = human ADAM10 inhibitors, primary screen, biochemical, QFRET, HTS. Disintegrin and metalloproteinase domain-containing protein 10 (Homo sapiens), O14672. recombinant ADAM10, EDANS/DABCYL FRET peptide cleavage, 3 h. inhibition, % at 7 µM. 370,000 tested, 0.62% active;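 active means inhibition above a per-campaign cutoff equal to the mean of compounds falling between control-based bounds plus 3 SD, cut at about 20% in these data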
# ADAM17 inh = ADAM17 inhibitors, primary screen, biochemical, QFRET; Disintegrin and metalloproteinase domain-containing protein 17 (Homo sapiens), P78536; recombinant ADAM17, EDANS/DABCYL FRET peptide cleavage; inhibition, % at 6.95 µM; 370,000 tested, 0.83% active;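 active means inhibition above the mean of compounds lying between control limits plus 3 SD, set per campaign, cut at about 8.5% in these data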
# proKLK7 act = proKLK7 zymogen activators, primary screen, biochemical, fluorescence intensity; purified proKLK7, EDANS-DABCYL substrate fluorescence; 100% is mature enzyme control, 0% vehicle; activation, % at 7 µM; 370,000 tested, 0.9% active; AID 652039, 2013;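 active means activation above the mean of all tested compounds plus 3 SD, computed per campaign excluding outliers beyond control limits, cut at about 13% in these data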
# Target sequence (P49862 whole entry, looked up): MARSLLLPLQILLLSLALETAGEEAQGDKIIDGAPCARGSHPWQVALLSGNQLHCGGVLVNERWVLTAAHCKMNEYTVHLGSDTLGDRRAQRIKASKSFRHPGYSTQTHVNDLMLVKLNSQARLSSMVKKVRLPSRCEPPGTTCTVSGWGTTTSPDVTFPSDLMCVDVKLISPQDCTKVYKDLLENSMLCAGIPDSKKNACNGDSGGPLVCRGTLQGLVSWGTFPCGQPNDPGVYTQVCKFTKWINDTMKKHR
# Ecoli rRNA inh = reduced GFP signal of wild-type E. coli, primary screen, bacterial rRNA inhibitor project, GFP/RFP fluorescence, OD600, single point | AID 720706, 2013 | E. coli WT GFP vs humanized-ribosome RFP mutants, 24 h; hits give low values; DMSO median 0, no signal -100 | GFP signal change (wild-type ribosome), % (test concentration not listed) | 350,000 tested, 1.6% active;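 active means significant combined selectivity score with lowered wild-type GFP, culture density cut under 30%, mutant RFP and density less affected; inactive means any of these conditions unmet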
# Numbers stand for hits; – = inactive; · = no result shown. Rows were chosen to be rich in hits. Some 3.8% of all compounds tested hit in one or more screens of this group.
SMILES,FGF22 binding,ADAM10 inh,ADAM17 inh,proKLK7 act,Ecoli rRNA inh
Cc1[nH]n(-c2ccccc2)c(=O)c1C(c1ccc(C(=O)O)cc1)c1c(C)[nH]n(-c2ccccc2)c1=O,–,–,–,–,-18.8
C[C@@H]1CN([C@H](C)CO)C(=O)c2cc(-c3ccccc3)cnc2O[C@@H]1CN(C)C(=O)c1ccccc1F,–,·,·,·,–
O=C1CCCC(O)=C1Sc1cc(Cl)c(Cl)cc1Cl,–,–,–,–,-22.8
CN(C)CC#Cc1cccc(-c2nc(C(=O)O)cc3c2[C@H](CCO)N(S(=O)C(C)(C)C)C3)c1 (some centres undefined),–,·,·,·,·
C[C@@H]1CN([C@@H](C)CO)C(=O)c2cc(NC(=O)c3ccncc3)ccc2O[C@@H](C)CCCCO[C@@H]1CN(C)C(=O)C1CCCCC1,–,·,·,·,–
O=C(Cc1ccccc1)N1CC2(C1)[C@H](c1ccccc1)[C@H](CO)N2C(=O)Cc1ccccc1,–,·,·,·,–
COc1ccc(-n2nc(C(=O)NCC(=O)NCC3COc4ccccc4O3)c3ccccc3c2=O)c(OC)c1 (centres undefined),43.8,–,–,–,–
O=C(Nc1ccc(Cl)cc1)N(Cc1cccs1)Cc1cccs1,·,–,–,–,·
CCc1ccc(NC(=O)N(CCCN2CCOCC2)C(C)c2cc3cccc(OC)c3o2)cc1 (centres undefined),·,–,–,–,-22
Nc1ncncc1-c1ccccc1Cl,–,–,–,–,–
O=C(COC(=O)c1ccc([N+](=O)[O-])s1)NC(=O)NCc1ccccc1,43.1,–,–,–,·
Cc1cc(C2=NNC(=NCc3ccccc3)SC2)c(C)n1-c1c(C)n(C)n(-c2ccccc2)c1=O,–,–,–,–,–
C=C(C)CSCc1nc2ccccc2[nH]1,·,–,–,–,·
CCOc1ccc(NS(=O)(=O)c2ccc(C(=O)N3CCN(c4ncccn4)CC3)cc2)cc1,–,–,–,–,-22.6
Fc1ccc(-c2csc(=S)[nH]2)cc1,43,–,–,–,–
CSc1nc2c([nH]1)c(=S)n(C)c(=O)n2C,43,–,–,–,–
CCOC(=O)C1(CC2CC2)CCN(Cc2cn[nH]c2-c2cccc(F)c2)CC1,44,–,–,–,–
Cc1nn(-c2cccc(Cl)c2)c2c1C(c1ccncc1)C(C#N)=C(N)O2 (centres undefined),·,–,–,–,·
CCCCC[C@@H](C)N1C[C@H](COCc2ccccc2)Oc2cc(N3CCC[C@H]3COC)ccc2S1(=O)=O,–,–,–,–,–
CC(C)C#Cc1ccc2c(c1)O[C@@H](CN(C)C(=O)c1ccncc1)[C@@H](C)CN([C@@H](C)CO)S2(=O)=O,–,·,·,·,–
CCCCC#Cc1ccccc1COC[B-](F)(F)F,1.4,–,–,–,–
O=[N+]([O-])c1ccc(O)c(C(C#Cc2ccccc2)N2CCOCC2)c1 (centres undefined),–,–,–,–,-32
C=CCc1cccc(/C=N/NC(=O)C(C)Nc2ccc(C)cc2)c1O (centres undefined),–,–,–,–,-31.8
COc1ccc2c3c(n(C)c2c1)[C@H](CO)N(C(=O)CN1CCOCC1)CC31CCN(C(=O)C2CC2)CC1,–,·,·,·,–
Cc1ccc(S(=O)(=O)Nc2ccc3c(c2)CC(=O)N([C@H](C)CO)C[C@@H](C)[C@@H](CN(C)S(=O)(=O)c2cn(C)cn2)O3)cc1,–,·,·,·,–
SMILES,FGF22 binding,ADAM10 inh,ADAM17 inh,proKLK7 act,Ecoli rRNA inh
CC(=O)Nc1nc(C)cs1,–,–,–,–,–
COc1ccccc1C=NNC(=O)C(=O)NN=Cc1ccccc1OC,43.3,–,–,–,–
N/C(=N\OC(=O)c1cc(-c2ccccc2)nc2ccccc12)c1ccccn1,43.3,–,–,–,–
O=C(COc1ccc(Br)cc1)N1CCc2ccccc2C1,–,–,–,–,-25.5
CSc1cccc(NC(=S)N(CCCN2CCC(C)CC2)Cc2cccs2)c1,–,–,–,–,-19
C[C@@H]1CCCCO[C@H](CN(C)CC2CC2)[C@H](C)CN([C@@H](C)CO)C(=O)c2cc(NC(=O)Cc3ccccc3)ccc2O1,–,·,·,·,–
Cc1ccc(S(=O)(=O)N(C)C[C@H]2Oc3ccc(NS(=O)(=O)c4cn(C)cn4)cc3C(=O)N([C@@H](C)CO)C[C@H]2C)cc1,·,·,·,·,–
CCC(=O)N1C[C@H](C)[C@H](OC)CN(C)C(=O)c2ccc(NC(=O)c3cc(C)on3)cc2OC[C@H]1C,·,·,·,·,–
CC(C)(C)C1CCC(=NNc2nc3ccccc3[nH]2)CC1 (centres undefined),·,–,–,–,-23
CO[C@@H]1CN(C)C(=O)c2ccc(NC(=O)c3cc(C)on3)cc2OC[C@H](C)N(CC2CC2)C[C@@H]1C,–,·,·,·,–
COc1cc(C(Nc2ccccn2)c2ccc3ccc(C)nc3c2O)cc(OC)c1O (centres undefined),·,·,·,·,–
COCCNC(=O)C(=O)N/N=C(\C)CC(=O)Nc1cccnc1,44.1,–,–,–,–
Cc1cc(/C=C2\SC(=S)NC2=O)c(C)n1-c1ccc(O)cc1,–,–,–,–,-24.2
CCOc1ccc2c3c(c(=O)oc2c1OCC)CCCC3,·,–,–,–,·
Cc1noc(C)c1COC(=O)c1cccc(S(=O)(=O)N2CCOCC2)c1,–,–,–,–,–
CCOC(=O)c1ccc2nc(NC(C)=O)sc2c1,42.9,–,–,–,–
Cc1ccc(NC(=O)CNCc2cccs2)c(Br)c1,–,–,–,–,-27.2
CCN(C(=O)CSc1nc2nc(C)cc(C)n2n1)C1CCS(=O)(=O)C1 (centres undefined),–,–,–,–,–
N#Cc1ccccc1COC(=O)c1cc(S(=O)(=O)N2CCOCC2)ccc1F,·,–,–,–,–
Cc1ccc(NC(=S)NC2CCCCC2)cc1S(=O)(=O)N(C)C,2.7,–,–,–,–
Cc1noc(C)c1NC(=O)Nc1ccc2c(c1)C(=O)N([C@@H](C)CO)C[C@@H](C)[C@H](CN(C)Cc1ccncc1)OCCCC[C@H](C)O2,–,·,·,·,–
CC(C(=O)NC1C=CS(=O)(=O)C1)N1C(=O)/C(=C/c2cccc(Cl)c2)SC1=S (centres undefined),–,–,–,–,-28.1
CCOC(=O)c1ccc2[nH]c3c(c2c1)CCCC3,–,–,–,–,–
Cc1cc(C)n(-c2ncnc3ccccc23)n1,43.3,–,–,–,–
O=C(C1CC1)N1C[C@H]2[C@@H](c3ccccc31)[C@H](CO)N2C(=O)c1cccc(F)c1,·,·,·,·,–
COC(=O)c1cc(C(=O)Nc2nnc(CC(C)(C)C)s2)cc([N+](=O)[O-])c1,·,–,–,–,·
